Source: PubChem BioAssay (NCATS)
Several values for one entry are separate records, joined by “and”; a condition that tells them apart may be missing. Equal values may be shown once. Results filed as inconclusive are left out. Some structures have more than one record in an assay (separate samples or runs), and their calls can disagree. Activity calls are given as the source filed them. Calls come from the whole dose curve; as a rule, active = well fitted inhibition curve with a large enough effect; inconclusive = small, poorly fitted or top-dose-only effect; inactive = flat fitted curve, though single readings scatter.

How the values were obtained:
CRL-7250 = normal cell line; assay: Cytotoxic Profiling of Annotated Libraries Using Quantitative High-Throughput Screening (AID 1296008); details: Five cell lines viability, CellTiter-Glo ATP luminescence, 48-72 h; max response: stronger effect = lower value; for max response: % is set by controls: 0 for no effect and ±100 for the full control effect
Summary of the method: (§1)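 Cells exposed to compounds for 48 or 72 hr at 37 degrees Celsius. Viability read as ATP-coupled luminescence with CellTiter-Glo after 10 min at room temperature.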

HEK293 = assay: as above; details: Five cell lines viability, CellTiter-Glo ATP luminescence, 48-72 h; max response: stronger effect = lower value
Summary of the method: as §1

HaCat [1] = assay: as above; details: Five cell lines viability, CellTiter-Glo ATP luminescence, 48-72 h; max response: stronger effect = lower value
Summary of the method: as §1

KB-3-1 = assay: as above; details: Five cell lines viability, CellTiter-Glo ATP luminescence, 48-72 h; max response: stronger effect = lower value
Summary of the method: as §1

NIH3T3 = assay: as above; details: Five cell lines viability, CellTiter-Glo ATP luminescence, 48-72 h; max response: stronger effect = lower value
Summary of the method: as §1

HACAT [2] = assay: qHTS assay to identify novel small-molecules to repurpose for Merkel cell carcinoma treatment (AID 1296009); details: MCC and control cell lines, CellTiter-Glo viability, 72 h; at 44.8 µM (top of the series) unless noted
Summary of the method: (§2)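 Cells were incubated with compound for 72 hr at 37 degree celsius before CellTiter-Glo addition. Luminescence was normalized with no-cell wells as full cytotoxicity and DMSO as baseline.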

HEK293T = assay: as above; details: MCC and control cell lines, CellTiter-Glo viability, 72 h; at 44.8 µM (top of the series) unless noted
Summary of the method: as §2

MCC-13 = assay: as above; details: MCC and control cell lines, CellTiter-Glo viability, 72 h; series mostly up to 46 µM
Summary of the method: as §2

MCC-26 = assay: as above; details: MCC and control cell lines, CellTiter-Glo viability, 72 h; series mostly up to 46 µM
Summary of the method: as §2

P93_24 = assay: qHTS profiling for inhibitors of Plasmodium falciparum proliferation (AID 504749); details: P. falciparum in erythrocytes, SYBR Green DNA, 72 h; series mostly up to 28.7 µM
Summary of the method: (§3)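 Readout was DNA-dye fluorescence from lysed cultures, ex 485/em 535 nm. Parasitized red cells had grown 72 h with compound; data scaled between 0.29 uM artemisinin and DMSO wells and corrected using vehicle-only plates.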

P94_40 = assay: as above; details: P. falciparum in erythrocytes, SYBR Green DNA, 72 h; series mostly up to 28.7 µM
Summary of the method: as §3

PAD = assay: as above; details: P. falciparum in erythrocytes, SYBR Green DNA, 72 h; series mostly up to 28.7 µM
Summary of the method: as §3

PC15 = assay: as above; details: P. falciparum in erythrocytes, SYBR Green DNA, 72 h; series mostly up to 28.7 µM
Summary of the method: as §3

PC26 = assay: as above; details: P. falciparum in erythrocytes, SYBR Green DNA, 72 h; series mostly up to 28.7 µM
Summary of the method: as §3

PC49 = assay: as above; details: P. falciparum in erythrocytes, SYBR Green DNA, 72 h; series mostly up to 28.7 µM
Summary of the method: as §3

SC27B = assay: as above; details: P. falciparum in erythrocytes, SYBR Green DNA, 72 h; series mostly up to 28.7 µM
Summary of the method: as §3

TAB109 = assay: as above; details: P. falciparum in erythrocytes, SYBR Green DNA, 72 h; series mostly up to 28.7 µM
Summary of the method: as §3

TAB113 = assay: as above; details: P. falciparum in erythrocytes, SYBR Green DNA, 72 h; series mostly up to 28.7 µM
Summary of the method: as §3

TAB165 = assay: as above; details: P. falciparum in erythrocytes, SYBR Green DNA, 72 h; series mostly up to 28.7 µM
Summary of the method: as §3

W2 = assay: as above; details: P. falciparum in erythrocytes, SYBR Green DNA, 72 h; series mostly up to 28.7 µM
Summary of the method: as §3
Note: nearly all actives have a fitted effect of over 60% in size.
Potency is the fitted concentration of half-maximal effect.

O=C(O)CCn1c2c(c3ccccc31)C[C@H](NS(=O)(=O)c1ccc(F)cc1)CC2
inactive: max response (CRL-7250) -4.51% | outcome (CRL-7250) | max response (HEK293) 3.39% and -17.8% | outcome (HEK293) | max response (HaCat [1]) 4.42% and 4.82% | outcome (HaCat [1]) | max response (KB-3-1) 0.769% and -7.72% | outcome (KB-3-1) | max response (NIH3T3) -9.59% and 4.36% | outcome (NIH3T3) | outcome (HACAT [2]) | outcome (HEK293T) | Potency (MCC-13) | Potency (MCC-26)

CNS(=O)(=O)CCc1ccc2[nH]cc(C3CCN(C)CC3)c2c1
inactive: max response (CRL-7250) -7.4% and 0.211% | outcome (CRL-7250) | max response (HEK293) -3.79% and -10.1% | outcome (HEK293) | max response (HaCat [1]) 0.93% | outcome (HaCat [1]) | max response (KB-3-1) -19.4% and 0.237% | outcome (KB-3-1) | max response (NIH3T3) 0.12% | outcome (NIH3T3) | outcome (HACAT [2]) | outcome (HEK293T) | Potency (MCC-13) | Potency (MCC-26)

CS(=O)(=O)c1ccc([C@@H](O)[C@@H](CO)NC(=O)C(Cl)Cl)cc1
inactive: max response (CRL-7250) -2.94% | outcome (CRL-7250) | max response (HaCat [1]) 4.09% | outcome (HaCat [1]) | max response (KB-3-1) -5.5% | max response (NIH3T3) 1.24% and 2.73% | outcome (HACAT [2]) | Potency (MCC-13)
active: Potency (HEK293) 2.99 µM

Clc1ccccc1CN1CCc2sccc2C1
inactive: max response (CRL-7250) -20.6% | outcome (CRL-7250) | max response (HaCat [1]) -7.82% | max response (KB-3-1) 9.17% and -6.26% | max response (NIH3T3) 1.51% and 3.19% | Potency (MCC-13) | Potency (MCC-26)

COc1ccc(C(=O)CC(=O)c2ccc(C(C)(C)C)cc2)cc1
inactive: Potency (P93_24) | Potency (P94_40) | Potency (PAD) | Potency (PC15) | Potency (PC26) | Potency (PC49) | Potency (SC27B) | Potency (TAB109) | Potency (TAB113) | Potency (TAB165) | max response (CRL-7250) -14.9% and 1.38% | max response (HEK293) 1.8% | outcome (HEK293) | max response (HaCat [1]) -14.4% | outcome (HaCat [1]) | max response (KB-3-1) -7.03% and 3.76% | max response (NIH3T3) -3.73% and 2.63% | outcome (HACAT [2]) | outcome (HEK293T) | Potency (MCC-13)

NC1(c2ccc(-c3nc4ccn5c(=O)[nH]nc5c4cc3-c3ccccc3)cc2)CCC1
inactive: max response (CRL-7250) -3.3% | max response (HaCat [1]) -15.1% | max response (NIH3T3) -6.67% | Potency (MCC-13)
active: Potency (HEK293) 3.32 µM and 2.37 µM and 3.26 µM | Potency (HaCat [1]) 25.9 µM | Potency (KB-3-1) 16.4 µM

C[C@@H](NCCCc1cccc(C(F)(F)F)c1)c1cccc2ccccc12
active: Potency (P93_24) 6.31 µM | Potency (P94_40) 5.01 µM | Potency (PAD) 2 µM | Potency (PC15) 11.2 µM | Potency (PC26) 4.78 µM | Potency (SC27B) 6.31 µM | Potency (TAB109) 4.47 µM | Potency (TAB113) 3.55 µM | Potency (TAB165) 3.98 µM | Potency (W2) 1.69 µM | Potency (HEK293) 15 µM | Potency (NIH3T3) 18.8 µM
inactive and 29.9 µM (active): Potency (MCC-26)
inactive: outcome (CRL-7250) | max response (HEK293) -18.5% | max response (HaCat [1]) -15.9% | max response (KB-3-1) 5.7% | outcome (NIH3T3) | Potency (MCC-13)

CO[C@@H]1[C@@H](OC(N)=O)[C@@H](O)[C@H](Oc2ccc3c(O)c(NC(=O)c4ccc(O)c(CC=C(C)C)c4)c(=O)oc3c2C)OC1(C)C
inactive: max response (CRL-7250) 0.852% and -24.9% | outcome (HEK293) | max response (HaCat [1]) 0.197% | outcome (HaCat [1]) | max response (KB-3-1) -7.22% and 9.2% | max response (NIH3T3) -2.07% and -24% | outcome (HACAT [2]) | outcome (HEK293T) | Potency (MCC-13)

CCCOc1ccc(C(=O)OCCN(CC)CC)cc1N
inactive: max response (CRL-7250) -2.34% and -3.98% | max response (HEK293) -0.795% | outcome (HEK293) | max response (HaCat [1]) -1.58% and 2.22% | max response (KB-3-1) -2.47% and 5.78% | outcome (NIH3T3) | outcome (HEK293T) | Potency (MCC-13) | Potency (MCC-26)

Cc1cccc(N(C)C(=S)Oc2ccc3ccccc3c2)c1
inactive: Potency (P93_24) | Potency (P94_40) | Potency (PAD) | Potency (PC15) | Potency (PC26) | Potency (PC49) | Potency (SC27B) | Potency (TAB109) | Potency (TAB113) | Potency (TAB165) | Potency (W2) | max response (CRL-7250) -5.5% | outcome (CRL-7250) | max response (HaCat [1]) 0.266% and 1.06% | max response (KB-3-1) 1.04% | outcome (KB-3-1) | max response (NIH3T3) -1.35% and 4.99% | Potency (MCC-13) | Potency (MCC-26)

CC(=O)CC(c1ccccc1)c1c(O)c2ccccc2oc1=O (stereo not drawn)
inactive: max response (CRL-7250) -2.79% | outcome (CRL-7250) | max response (HaCat [1]) -6.98% | outcome (HaCat [1]) | max response (KB-3-1) 7.33% and -13.6% and 2.81% | max response (NIH3T3) -11.7% and -5.84% | outcome (HACAT [2]) | outcome (HEK293T) | Potency (MCC-13) | Potency (MCC-26)

CC(C)OC(=O)C(C(=O)OC(C)C)=C1SC=CS1
inactive: Potency (P93_24) | Potency (PAD) | Potency (PC15) | Potency (PC26) | Potency (PC49) | Potency (SC27B) | Potency (TAB109) | Potency (TAB113) | Potency (TAB165) | Potency (W2) | outcome (CRL-7250) | max response (HEK293) -6.55% | max response (HaCat [1]) -22% | outcome (HaCat [1]) | max response (KB-3-1) 13.9% | outcome (KB-3-1) | max response (NIH3T3) 0.152% | outcome (NIH3T3) | outcome (HACAT [2]) | Potency (MCC-13) | Potency (MCC-26)
